Results on one compound are retold here after the supplement of paper PMC4237247.

For the experiment, the system named is HeLa. Briefly: percent cells in G1/S phase; higher = more G1/S content. The settings on record: 10 µM; 20 h; hit class: G2/M-phase inhibitor. Here is the method: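 HTS of 79,827 drug-like compounds at 10 uM. HeLa cells in 384-well plates were treated for 20 h, fixed, stained with Vybrant DyeCycle Green and scanned on an Acumen eX3 cytometer to give per-well cell cycle profiles. Only G2/M hits (>=67% G2/M) are listed.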
With `CN1Cc2c(ccc3c2OCO3)[C@@H]2[C@H]1c1cc3c(cc1C[C@@H]2O)OCO3` [Chelidonine monohydrate (+)], the “percent cells in G1/S phase” value was found to be 19.8%.
